Laboratory results taken from article PMC10812921, “Transcriptional Coactivator BOB1 (OBF1, OCA-B) Modulates the Specificity of DNA Recognition by the POU-Domain Factors OCT1 and OCT2 in a Monomeric Configuration”.

Columns and labels:
[1] = target: POU1 (OCT1 POU domain) (human, UniProt P14859 260-458); test: EMSA-SELEX-seq; no BOB1; 20 mM Tris-HCl pH 7.6, 140 mM NaCl, 10% glycerol, 0.5 mM EDTA, 0.05% Triton X-100, 0.1 mg/mL BSA, 0.1 mg/mL poly(dI-dC), 5 mM DTT, room temperature, 20 min; high values mean tight binding; conditions: protein: recombinant; dsDNA, one strand shown
Procedure, shortened: (§1)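 After expression in E. coli BL21, tagged POU-domain proteins were purified under denaturing conditions and then renatured. Each binding reaction held 30 ng protein and 300 ng of a PCR-amplified double-stranded random 35-nt library in 20 μL Tris–HCl pH 7.6 binding buffer, with or without 28 ng coactivator protein, for 20 min at RT. Bands holding complexes were cut from native 6% PAGE, eluted and PCR-amplified across four rounds, and the output was Illumina-sequenced. The value given for binding preference is the share, in percent, of sequenced 8-mers fitting a motif pattern.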

[2] = target: T1, POU2 (OCT2 POU domain) (human, UniProt P09086 175-386); test: as above; conditions: protein: recombinant; dsDNA, one strand shown
T1 sequence: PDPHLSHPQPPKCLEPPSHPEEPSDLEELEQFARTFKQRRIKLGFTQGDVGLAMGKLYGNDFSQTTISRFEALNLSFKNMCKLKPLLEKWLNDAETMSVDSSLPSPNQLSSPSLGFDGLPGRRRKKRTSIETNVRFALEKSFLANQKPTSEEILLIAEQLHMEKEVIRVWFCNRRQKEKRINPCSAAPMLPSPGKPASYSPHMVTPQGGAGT
Procedure, shortened: as §1

[3] = target: POU1 (OCT1 POU domain);BOB1 (OBF1, OCA-B) (human;human, UniProt P14859;Q16633 260-458;1-256, |); test: EMSA-SELEX-seq; with BOB1 (ternary complex band); 20 mM Tris-HCl pH 7.6, 140 mM NaCl, 10% glycerol, 0.5 mM EDTA, 0.05% Triton X-100, 0.1 mg/mL BSA, 0.1 mg/mL poly(dI-dC), 5 mM DTT, room temperature, 20 min; high values mean tight binding; conditions: protein: recombinant;recombinant; copies: 1;1; dsDNA, one strand shown
Procedure, shortened: as §1

[4] = target: T2, POU2 (OCT2 POU domain);BOB1 (OBF1, OCA-B) (human;human, UniProt P09086;Q16633 175-386;1-256, |); test: as above; conditions: protein: recombinant;recombinant; copies: 1;1; dsDNA, one strand shown
T2 sequence 1: T1 sequence
T2 sequence 2: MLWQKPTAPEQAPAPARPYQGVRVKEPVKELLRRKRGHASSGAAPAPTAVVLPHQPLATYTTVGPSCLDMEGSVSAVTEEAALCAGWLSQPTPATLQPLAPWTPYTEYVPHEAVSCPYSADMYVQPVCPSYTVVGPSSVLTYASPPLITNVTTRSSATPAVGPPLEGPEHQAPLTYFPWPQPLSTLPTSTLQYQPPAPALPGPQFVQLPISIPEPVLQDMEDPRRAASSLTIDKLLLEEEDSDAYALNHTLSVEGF
Procedure, shortened: as §1

Sequence of POU1 (OCT1 POU domain) (P14859 260-458): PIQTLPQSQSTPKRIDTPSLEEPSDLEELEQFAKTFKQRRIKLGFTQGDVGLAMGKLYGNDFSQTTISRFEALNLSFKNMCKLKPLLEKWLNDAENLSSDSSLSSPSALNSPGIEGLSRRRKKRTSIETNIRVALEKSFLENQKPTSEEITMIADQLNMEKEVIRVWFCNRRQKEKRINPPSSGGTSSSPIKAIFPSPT

Row | Sequence | binding signal [1] | binding signal [2] | binding signal [3] | binding signal [4]
1 | ACCTAAAA | 0.021 % of ANNNNAAN 8-mers | 0.0311 % of ANNNNAAN 8-mers | 0.0254 % of ANNNNAAN 8-mers | 0.0157 % of ANNNNAAN 8-mers
2 | AACATAAA | 0.101 % of ANNNNAAN 8-mers | 0.125 % of ANNNNAAN 8-mers | 0.0527 % of ANNNNAAN 8-mers | 0.0627 % of ANNNNAAN 8-mers
3 | AAGCTAAT | 0.0969 % of ANNNNAAN 8-mers | 0.136 % of ANNNNAAN 8-mers | 0.0527 % of ANNNNAAN 8-mers | 0.0644 % of ANNNNAAN 8-mers
4 | ACACGAAC | 0.0114 % of ANNNNAAN 8-mers | 0.0167 % of ANNNNAAN 8-mers | 0.0121 % of ANNNNAAN 8-mers | 0.0124 % of ANNNNAAN 8-mers
5 | ATACCAAT | 0.0465 % of ANNNNAAN 8-mers | 0.0518 % of ANNNNAAN 8-mers | 0.0394 % of ANNNNAAN 8-mers | 0.0471 % of ANNNNAAN 8-mers
6 | ACGCGAAA | 0.0179 % of ANNNNAAN 8-mers | 0.0265 % of ANNNNAAN 8-mers | 0.0211 % of ANNNNAAN 8-mers | 0.0314 % of ANNNNAAN 8-mers
7 | AGATCAAT | 0.0465 % of ANNNNAAN 8-mers | 0.0432 % of ANNNNAAN 8-mers | 0.0355 % of ANNNNAAN 8-mers | 0.0578 % of ANNNNAAN 8-mers
8 | ATGGCAAT | 0.0545 % of ANNNNAAN 8-mers | 0.0719 % of ANNNNAAN 8-mers | 0.0484 % of ANNNNAAN 8-mers | 0.0578 % of ANNNNAAN 8-mers
9 | ACACAAAT | 0.116 % of ANNNNAAN 8-mers | 0.0857 % of ANNNNAAN 8-mers | 0.175 % of ANNNNAAN 8-mers | 0.0916 % of ANNNNAAN 8-mers
10 | AGGGGAAT | 0.11 % of ANNNNAAN 8-mers | 0.121 % of ANNNNAAN 8-mers | 0.089 % of ANNNNAAN 8-mers | 0.11 % of ANNNNAAN 8-mers
11 | AGGCAAAA | 0.236 % of ANNNNAAN 8-mers | 0.136 % of ANNNNAAN 8-mers | 0.454 % of ANNNNAAN 8-mers | 0.204 % of ANNNNAAN 8-mers
12 | ATTGTAAT | 0.312 % of ANNNNAAN 8-mers | 0.357 % of ANNNNAAN 8-mers | 0.116 % of ANNNNAAN 8-mers | 0.137 % of ANNNNAAN 8-mers
13 | ACATAAAA | 0.103 % of ANNNNAAN 8-mers | 0.114 % of ANNNNAAN 8-mers | 0.073 % of ANNNNAAN 8-mers | 0.0925 % of ANNNNAAN 8-mers
14 | AATGCAAT | 0.0862 % of ANNNNAAN 8-mers | 0.0949 % of ANNNNAAN 8-mers | 0.089 % of ANNNNAAN 8-mers | 0.0916 % of ANNNNAAN 8-mers
15 | AATAAAAC | 0.0751 % of ANNNNAAN 8-mers | 0.0967 % of ANNNNAAN 8-mers | 0.0757 % of ANNNNAAN 8-mers | 0.0726 % of ANNNNAAN 8-mers
16 | ATGTTAAT | 1.39 % of ANNNNAAN 8-mers | 1.31 % of ANNNNAAN 8-mers | 0.208 % of ANNNNAAN 8-mers | 0.24 % of ANNNNAAN 8-mers

Row | Sequence | binding signal [1] | binding signal [2] | binding signal [3] | binding signal [4]
17 | ACATAAAT | 0.23 % of ANNNNAAN 8-mers | 0.251 % of ANNNNAAN 8-mers | 0.117 % of ANNNNAAN 8-mers | 0.177 % of ANNNNAAN 8-mers
18 | ATCCTAAC | 0.0172 % of ANNNNAAN 8-mers | 0.0299 % of ANNNNAAN 8-mers | 0.023 % of ANNNNAAN 8-mers | 0.0355 % of ANNNNAAN 8-mers
19 | AGCGAAAA | 0.0389 % of ANNNNAAN 8-mers | 0.0386 % of ANNNNAAN 8-mers | 0.0418 % of ANNNNAAN 8-mers | 0.033 % of ANNNNAAN 8-mers
20 | AGAGCAAG | 0.0156 % of ANNNNAAN 8-mers | 0.0213 % of ANNNNAAN 8-mers | 0.0191 % of ANNNNAAN 8-mers | 0.0132 % of ANNNNAAN 8-mers
21 | ACCCTAAA | 0.0137 % of ANNNNAAN 8-mers | 0.0173 % of ANNNNAAN 8-mers | 0.0137 % of ANNNNAAN 8-mers | 0.0107 % of ANNNNAAN 8-mers
22 | ATCGGAAA | 0.04 % of ANNNNAAN 8-mers | 0.0409 % of ANNNNAAN 8-mers | 0.0429 % of ANNNNAAN 8-mers | 0.0528 % of ANNNNAAN 8-mers
23 | AAAGCAAA | 0.106 % of ANNNNAAN 8-mers | 0.0754 % of ANNNNAAN 8-mers | 0.179 % of ANNNNAAN 8-mers | 0.0908 % of ANNNNAAN 8-mers
24 | AATAAAAT | 0.214 % of ANNNNAAN 8-mers | 0.214 % of ANNNNAAN 8-mers | 0.185 % of ANNNNAAN 8-mers | 0.164 % of ANNNNAAN 8-mers
25 | AGTCCAAC | 0.0114 % of ANNNNAAN 8-mers | 0.0167 % of ANNNNAAN 8-mers | 0.0144 % of ANNNNAAN 8-mers | 0.0248 % of ANNNNAAN 8-mers
26 | AATTTAAG | 0.15 % of ANNNNAAN 8-mers | 0.142 % of ANNNNAAN 8-mers | 0.144 % of ANNNNAAN 8-mers | 0.12 % of ANNNNAAN 8-mers
27 | AGTGCAAA | 0.0873 % of ANNNNAAN 8-mers | 0.0593 % of ANNNNAAN 8-mers | 0.126 % of ANNNNAAN 8-mers | 0.0743 % of ANNNNAAN 8-mers
28 | ATTGGAAA | 0.0927 % of ANNNNAAN 8-mers | 0.0794 % of ANNNNAAN 8-mers | 0.11 % of ANNNNAAN 8-mers | 0.0735 % of ANNNNAAN 8-mers
29 | ACTAAAAC | 0.0233 % of ANNNNAAN 8-mers | 0.0311 % of ANNNNAAN 8-mers | 0.023 % of ANNNNAAN 8-mers | 0.0297 % of ANNNNAAN 8-mers
30 | ATTAAAAT | 0.614 % of ANNNNAAN 8-mers | 0.636 % of ANNNNAAN 8-mers | 0.228 % of ANNNNAAN 8-mers | 0.204 % of ANNNNAAN 8-mers
31 | ATTGCAAG | 0.0271 % of ANNNNAAN 8-mers | 0.0397 % of ANNNNAAN 8-mers | 0.0336 % of ANNNNAAN 8-mers | 0.0363 % of ANNNNAAN 8-mers
